# Assay results published in PubChem BioAssay (Tox21).
# Inconclusive results are not listed. Where a call stands in place of a potency, no number is given. A number with no mark means an inactive call. The source made the active and inactive calls. The call rests on the fitted dose curve; in most records, active means well fitted inhibition curve with a large enough effect in the repeat runs; inconclusive means weak or mixed curves, or effect the other way; inactive means no such curve, though single readings can be large or run the other way.
# Test: qHTS assay to identify small molecule antagonists of the retinoic acid receptor (RAR) signaling pathway (AID 1159552; further: nearly all actives have a fitted effect of over 50% in size)
# Settings: C3RL4 RARE luciferase reporter, retinol-stimulated, 6 h; series mostly up to 92.4 µM
# Method in brief: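 Overnight-plated C3RL4 reporter cells get compound, then retinol to 1 uM final; plates sit 6 hr at 37 C, 5% CO2. A luciferase reagent is added and light output recorded after 30 min at room temperature.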
# Potency means the concentration at half of the fitted maximal effect.
Structure (SMILES),Potency,"activity, negative = inhibition"
CCCC[P+](C)(CCCC)CCCC,inactive,–
O=C1C(c2[nH]c3ccc(S(=O)(=O)O)cc3c2O)=Nc2ccc(S(=O)(=O)O)cc21,inactive,–
CC(CCc1ccccc1)NCC(O)c1ccc(O)c(C(N)=O)c1 (stereo unspecified),inactive,–
O=C(O)c1cc(O)c2ccccc2c1O,68.6 µM (active),–
COc1ccc(-c2coc3cc(O)ccc3c2=O)cc1,inactive,–
NC(=S)NC(N)=S,inactive,–
CC(C)(C)CC(C)(C)c1ccc(Nc2ccc(C(C)(C)CC(C)(C)C)cc2)cc1,–,-23.1% [at 8.39 µM]
CC(C)=CCC1=C(O)c2ccccc2C(=O)C1=O,inactive,–
O=C(Oc1ccccc1)Oc1ccccc1,inactive,–
Cc1ccc(-c2ccccc2)cc1,inactive,–
CCCCNS(=O)(=O)c1ccc(C)cc1,inactive,–
CCCc1ccc(OCC(=O)N2CCN(C(=O)COc3ccc(CCC)cc3OC)CC2)c(OC)c1,inactive,–
O=C(O)CCN(C1(C(=O)NO)CCCC1)S(=O)(=O)c1ccc(Oc2ccc(F)cc2)cc1,inactive,–
COc1cc(/C=C/c2ccccc2)oc(=O)c1,inactive,–
CN(C)Cc1cc(C(C)(C)C)c(O)c(C(C)(C)C)c1,inactive,–
O=c1[nH]c(=O)n([C@H]2C[C@H](O)[C@@H](CO)O2)cc1F,inactive,–
C=C(CC)C(=O)c1ccc(OCC(=O)O)c(Cl)c1Cl,48.2 µM (active),–
Nc1ccc(Oc2ccc(Cl)cc2)cc1,inactive,–
COC(=O)c1ccccc1OC,inactive,–
O=C(O)O,–,-54.8% [at 8.39 µM]
CNC(=O)c1ccccc1Sc1ccc2c(/C=C/c3ccccn3)n[nH]c2c1,inactive,–
